Where “and” joins values, the source holds several entries; their conditions need not be identical. Equal entries are not always repeated. Screen size: about 75,000 compounds; about 5,700 (7.6%) were called active. Roughly 7% stayed inconclusive and do not appear here. This is one part of a sample in which actives are shown more often than they occur. Calls follow the shape of the dose curve; as a rule, active = well fitted inhibition curve with a large enough effect; inconclusive = small, poorly fitted or top-dose-only effect; inactive = no such curve, though single readings can be large or run the other way.
target: 3-hydroxyacyl-CoA dehydrogenase type-2 (Homo sapiens) (UniProt Q99714); assay: qHTS Assay for Inhibitors of HSD17B4, hydroxysteroid (17-beta) dehydrogenase 4; conditions: recombinant HSD17B10, NADH fluorescence kinetic; series mostly up to 57.1 µM; activity change, negative = inhibition: at the top concentration;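 also: the protocol describes HADH2 (HSD17B10) and not the HSD17B4 of the title; nearly all actives have a fitted effect of over 70% in size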
How it was run: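 His-tagged E. coli-expressed HADH2 at 20 nM in 100 mM Tris-HCl pH 9.0 with 0.01 % Tween-20, preincubated 15 min with compound at room temperature. Reaction with 1 mM NAD+ and 90 uM beta-hydroxybutyryl coenzyme A; NADH fluorescence (360/450 nm) read kinetically over 4 min, last minus first point.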
% is scaled to controls: 0 for no effect and ±100 for the full control effect; potency is read from the fitted curve at half-maximal effect.

SMILES | activity change, negative = inhibition | Potency
O=C1C(c2ccccn2)=[N+]([O-])c2ccccc21 | -0.52% (inactive) | –
COC(=O)[C@@H]1C[C@H]2CC[C@H](O)C[C@H]2N1Cc1ccc(N2CCN(C)CC2)cc1 | 3.6% (inactive) | –
CC(c1cccnc1)N(CCN(C)C)C(=O)Nc1ccc(Cl)c(Cl)c1 (centres undefined) | 5.22% (inactive) | –
COc1cccc(NC(=O)Nc2nnc(N3CCCCC3C)s2)c1 (centres undefined) | 3.2% (inactive) | –
COc1ccc(-n2nnc3c(=O)n(CC(=O)OCc4ccccc4)cnc32)cc1 | 1.02% (inactive) | –
CCOC(=O)N1CCN(C(=O)CNC(=O)Cc2ccc(Cl)cc2)CC1 | 8.58% (inactive) | –
O=c1[nH]c(-c2ccccc2)c(-c2ccccc2)[nH]1 | – | 31.6 µM (active)
C=CCn1c(COc2ccccc2)nnc1SCC(=O)NCC(=O)OCC | 0.839% (inactive) | –
O=C(CC1OC(=O)c2ccccc21)NC1CCCCC1 (centres undefined) | -3.03% (inactive) | –
Cn1c(=O)c2c(nc(CN3CCOCC3)n2Cc2ccccc2)n(C)c1=O | 3.8% (inactive) | –
Cc1c(NC(=O)C(C)OC(=O)c2cc3c4ccccc4n(C)c3s2)c(=O)n(-c2ccccc2)n1C (centres undefined) | – | 3.98 µM (active)
COC(=O)c1c(NC(=O)c2cccs2)sc2c1CCCC2 | – | 31.6 µM (active)
COc1ccc(S(=O)(=O)N2CCCC(C(=O)N3CCN(C)CC3)C2)cc1C (centres undefined) | 10.7% (inactive) | –
C/C(Cl)=C\Cn1c(Nc2cccc(C)c2)nc2c1c(=O)n(C)c(=O)n2C | 10.6% (inactive) | –
CCOc1ccc(N2C(=O)CC(N(O)c3ccccc3)C2=O)cc1 (centres undefined) | 7.88% (inactive) | –
C[C@H]1CC[C@H](C(=O)O)N[C@@H]1c1ccc(C#Cc2ccccc2)cc1 | -1.28% [at 11.4 µM] (inactive) | –
COc1ccc(-c2nc(CS(=O)CC(=O)NCc3cccnc3)c(C)o2)cc1OC (centres undefined) | – | 25.1 µM (active)
Cc1ccc(NC(=O)CS(=O)CC(=O)N(c2ccccc2)C(C)C(=O)NC2CCCC2)cc1 (centres undefined) | 1.98% (inactive) | –
COc1ccc(C(=O)OCC(=O)c2ccc(C)c(S(=O)(=O)N3CCOCC3)c2)cc1OC | 55.3% (inactive) | –
COc1ccc(-c2nc(CS(=O)CC(=O)NCc3ccccn3)c(C)o2)cc1 (centres undefined) | -29.4% (inactive) | –
CCC(=O)Oc1cccc(C(=O)Nc2ccc(-c3nnc(-c4ccco4)o3)cc2)c1 | – | 20 µM (active)
COC(=O)c1cn(CC(=O)NCc2cccs2)c2ccccc12 | -2.79% (inactive) | –
O=C(Cn1nc(Cc2cccnc2)c2ccccc2c1=O)NCC1CCCO1 (centres undefined) | 11.8% (inactive) | –
CCCC[C@H]1C(=O)N(c2ccccc2)N(c2ccc(O)cc2)C1=O | -15.3% [at 25.6 µM] (inactive) | –
Cc1ccc(S(=O)(=O)NCc2nc3ccccc3c(=O)n2N)cc1 | -0.665% (inactive) | –

SMILES | activity change, negative = inhibition | Potency
O=C1C(c2[nH]c3ccccc3c2O)=Nc2ccccc21 | – | 31.6 µM (active)
CN(C)CCOC(=O)C(c1ccccc1)C1(O)CCCC1 (centres undefined) | 3.1% (inactive) | –
Cc1ccc(Cn2ccc(NC(=O)C3C4CCC(C4)C3C(=O)O)n2)cc1 (centres undefined) | -2.8% (inactive) | –
COCC(C)N=CC1=C(O)CC(C)(C)CC1=O (centres undefined) | 1.61% (inactive) | –
Cc1cccc(Br)c1 | 2.64% (inactive) | –
COC(=O)CSc1nc(C2CC2)nc2ccccc12 | 1.28% (inactive) | –
O=S(=O)(O)CCN1CCOCC1 | 1.92% (inactive) | –
COc1cccc(OC)c1C(=O)Nc1nnc(C(C)C)s1 | -1.6% (inactive) | –
Cc1ccc(C)c(NS(=O)(=O)c2cc(Br)cnc2N)c1 | 6.31% (inactive) | –
CCCCOCCCNC(=O)c1ccccc1OCC | 1.37% (inactive) | –
Cc1ccc2cc3cc(C(=O)N4CCCCCC4)oc3nc2c1 | – | 25.1 µM (active)
C/C=C1\C(=O)C[C@@H]2[C@@H]3CCC4=CC(=O)CC[C@@]4(C)[C@H]3CC[C@@]12C | -3.31% (inactive) | –
CCc1ccc(N(CC)c2ncnc3nc[nH]c23)cc1 | 5.77% (inactive) | –
CN(C)CCSS(=O)(=O)O | 8.4% [at 11.4 µM] (inactive) | –
COC(=O)[C@H]1C[C@@H]1[C@H](NC(=O)Oc1ccc(F)cc1)c1ccccc1 | -6.57% (inactive) | –
COCC(=O)N1CCC2(CCCN(c3ccccc3)C2)CC1 | 0.0239% (inactive) | –
CS(=O)(=O)N1CCN(C(=O)c2cc3ccccc3oc2=O)CC1 | -9.3% (inactive) | –
Cc1nc(-c2ccc(NC(=O)c3cccs3)cc2)cs1 | – | 25.1 µM (active)
O=C(O)CCC(=O)N(Cc1cccs1)Cc1cccs1 | -14.2% (inactive) | –
NC(=O)COc1ccc2c3c(c(=O)oc2c1)CCCCC3 | – | 25.1 µM (active)
c1ccc2sc(SCCSc3nc4ccccc4s3)nc2c1 | 2.8% [at 11.4 µM] (inactive) | –
CCOC(=O)n1c(SCC(=O)N(CC)CC)nc2ccccc21 | 3.57% (inactive) | –
Cc1cc(C)nc(N2C(=O)CC(Cc3ccccc3)C2=O)n1 (centres undefined) | 12.1% (inactive) | –
O=C(O)C1C2C=CC(C2)C1C(=O)N1CCN(CCO)CC1 (centres undefined) | 12.8% (inactive) | –
CN1C(=O)c2ccc(NC(=O)c3c(F)c(F)c(F)c(F)c3F)cc2C1=O | – | 12.6 µM (active)

SMILES | activity change, negative = inhibition | Potency
COc1ccc(OC)c2[nH]c(=O)c(CCNC(=O)C(C)(C)C)cc12 | -3.37% (inactive) | –
CCOC(=O)c1cc(NC(=O)SCC(=O)O)c(C)nc1C | -8.8% (inactive) | –
CCN1CCCC1CNc1ncnc2c1[nH]c1ccc(F)cc12 (centres undefined) | – | 31.6 µM (active)
c1ccc(-c2[nH]ncc2-c2nc3ccccc3[nH]2)cc1 | – | 12.6 µM (active)
Cn1c(=O)c(-c2ccccc2)nc2cnc(N3CCNCC3)nc21 | – | 25.1 µM (active)
C[N+](C)(CCCCCC[N+](C)(C)CCCN1C(=O)c2cccc3cccc(c23)C1=O)CCCN1C(=O)c2cccc3cccc(c23)C1=O | – | 25.1 µM (active)
Nc1ncn(C2OC(CO)C(O)C2O)c(=O)n1 (centres undefined) | 3.46% (inactive) | –
C[C@@H](C(=O)Nc1ccc2ccccc2c1)[C@@H]1C[C@@]1(C)[C@@H](NC(=O)c1cccnc1)c1ccccc1 | 1.96% (inactive) | –
CCOC(=O)CN1C(=O)C(O)(CC(=O)c2ccccn2)c2ccccc21 (centres undefined) | -5.79% (inactive) | –
COc1ccc2nc(NC3=NCN(CC4CCCO4)CN3)nc(C)c2c1 (centres undefined) | – | 31.6 µM (active)
Cc1ccc2nc(CC(=O)c3ccc4ccccc4c3)c(=O)[nH]c2c1 | 5.47% [at 11.4 µM] (inactive) | –
Nc1nc2[nH]c(=O)c(=O)[nH]c2c(=O)[nH]1 | -3.46% (inactive) | –
CCOC(=O)N1CCC(NC(=O)c2ccc3nc(N4CCOCC4)sc3c2)CC1 | -10.9% (inactive) | –
O=C(NCc1ccc2c(c1)OCO2)C1CCCN(S(=O)(=O)c2cccs2)C1 (centres undefined) | 6.03% (inactive) | –
O=C(COc1ccc(S(=O)(=O)NCCc2ccccc2)cc1)N1CCCC1 | -0.347% (inactive) | –
CCOC(=O)c1cc2ccccc2nc1C | 0.969% (inactive) | –
CC(=O)c1c(N2CCOCC2)nc(=S)n(Cc2ccccc2)c1C | 6.31% (inactive) | –
Cc1ccccc1C(=O)O | 1.89% (inactive) | –
O=C(O)CN(Cc1ccco1)S(=O)(=O)c1ccc(F)cc1 | 3.03% (inactive) | –
O=C(Nc1ccncc1)c1c(F)cccc1F | -13.7% (inactive) | –
N#Cc1c2c(c(N3CCN(CCO)CC3)n3c1nc1ccccc13)CCCC2 | -18.5% (inactive) | –
COC(=O)C1=CN(C)C=C(C(=O)OC)C1c1ccc(Cl)cc1Cl | – | 31.6 µM (active)
COc1cc(C2C(C(=O)c3ccc(C)o3)=C(O)C(=O)N2Cc2cccnc2)ccc1O (centres undefined) | -28.4% (inactive) | –
CN(C)/C=N/c1cc(=O)n(C)c(=O)n1CC1CC1 | -6.59% (inactive) | –
COC1C[C@@H](O[C@@H]2C(C)C(=O)OC(C)C(C)C(O)C(C)C(=O)[C@@]3(CO3)CC(C)C(OC3OC(C)CC(N(C)C)C3O)C2C)OC(C)[C@@H]1O (some centres undefined) | -6.38% (inactive) | –

SMILES | activity change, negative = inhibition | Potency
Cc1ccc(SCCN2C(=O)NC(C)(C)C2=O)cc1 | 5.53% (inactive) | –
N#Cc1cccc(CSc2nnc(CCCO)n2-c2ccccc2)c1 | 7.8% (inactive) | –
CC1CCCN(Cc2nc3c(c(=O)n(C)c(=O)n3C)n2CC(=O)c2ccccc2)C1 (centres undefined) | -10.4% (inactive) | –
COC(=O)C1=C(C)N(Cc2ccccc2)C2=C3C(=O)N(c4ccccc4)C(=O)C3[C@@](O)(C(=O)OC)C(=O)N2C1c1ccccc1 (some centres undefined) | 6.04% [at 11.4 µM] (inactive) and 0.0692% [at 11.4 µM] (inactive) | –
O=C(O)c1ccc(COc2c(F)c(F)cc(F)c2F)o1 | 0.716% (inactive) | –
C#CCC(C(=O)OC)(C(=O)OC)C(C[N+](=O)[O-])c1ccccc1 (centres undefined) | -8.6% [at 11.4 µM] (inactive) | –
CCOC(=O)CSc1nnc(CNC(=O)c2ccco2)n1-c1ccc(F)cc1 | -1.04% (inactive) | –
CCOc1ccccc1N(CC(=O)Nc1ccccc1C(=O)OC)S(C)(=O)=O | -13.6% (inactive) | –
BrC1C(Br)C(Br)C(Br)C(Br)C1Br (centres undefined) | -23.1% (inactive) | –
CCN(Cc1cc2cc(C)ccc2[nH]c1=O)S(=O)(=O)c1ccccc1 | -5.26% (inactive) | –
COc1cc2[nH]c(=S)n(Cc3ccc(C)o3)c(=O)c2cc1OC | -14% (inactive) | –
CCN(CC(=O)NCc1cccs1)c1nnnn1-c1ccccc1 | 18.2% (inactive) | –
O=C(Nc1ccc2c(c1)OCCO2)C1CCCN(c2ncccn2)C1 (centres undefined) | – | inactive
COCCNC(=O)COc1ccc(C)c(C)c1 | 9.62% (inactive) | –
COc1ccc2oc(=O)c(C(=O)O)cc2c1 | 4.12% (inactive) | –
Cc1ccn2cc(C(=O)NC3CCN(Cc4ccccc4)CC3)nc2c1 | – | 31.6 µM (active)
Cn1c(-c2ccc(C(=O)c3ccccc3)s2)nc2ccccc21 | – | 25.1 µM (active)
C=C(C)C1CC=C(CO)CC1 (centres undefined) | 2.12% (inactive) | –
CCc1c(O)nc(SCC(=O)N2CCCCC2)n(-c2ccccc2C)c1=O | 7.14% (inactive) | –
CCn1ncc(Br)c1C(=O)Nc1cc(C)ccc1F | 7.14% (inactive) | –
Cc1ccc(C(=O)N2CCCCCC2)cc1Br | 0.826% (inactive) | –
COc1cc2c(cc1NC(=O)CN1CCN(S(=O)(=O)c3ccc(F)cc3)CC1)oc1ccccc12 | – | 3.16 µM (active)
O=C(c1cccc(C(=O)N2CCc3ccccc32)n1)N1CCc2ccccc21 | 0.85% (inactive) | –
COc1ccc2oc(=O)c(C(=O)N3CCCc4ccccc43)cc2c1 | 4.06% (inactive) | –
